This is a sample that favours compounds with a hit; in the whole collection about 3.8% have one here.
Jurkat NFkB inh = inhibitors of the PMA/ionomycin-induced NF-kB reporter in Jurkat cells. inhibition, % at 4 µM. AID 435003. actives 0.53% (n = 330,000). PMA/ionomycin-induced NF-kB luciferase reporter, luminescence; in the data active = inhibition above about 50%
697 NFkB inh = inhibitors of the PMA/ionomycin-induced NF-kB reporter in 697 B cells. 697 B-cell NF-kB luciferase reporter, 16 h. AID 435022. actives 0.33% (n = 330,000). inhibition, % at 4 µM; in the data active = inhibition above about 35%
Shn3 3UTR inh = Schnurri-3 reporter inhibition in Clone20 osteoblasts | Clone20 osteoblast Shn3 3'UTR firefly luciferase, 24 h | inhibition, % at 12.5 µM | actives 0.52% (n = 360,000);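 active = mean inhibition of at least 75% with every replicate also reaching 75%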
Gli-Sufu block = antagonists of Gli-Sufu signaling | inhibition, % at 5 µM | actives 0.74% (n = 340,000) | Sufu-KO-LIGHT fibroblasts, Gli luciferase reporter luminescence;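 active = inhibition above about 55%, limit read from the data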
Mdm2 MdmX PPI = disrupts the human Mdm2-MdmX interaction; O15151+Q00987; SaOS-2 split-luciferase Mdm2/MdmX complementation, luminescence; inhibition, % at 8 µM; actives 3% (n = 330,000);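 active = inhibition of at least 50% at 8 µM in the primary screen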
Jurkat NFkB conf = inhibitors of the PMA/ionomycin-induced NF-kB reporter in Jurkat cells, retest; actives 27% (n = 2,700); inhibition, % at 4 µM; AID 435020; shares compounds with Jurkat NFkB inh; Jurkat NF-kB luciferase, 16 h;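 active = inhibition reaching about 45% at 4 µM in either replicate, limit read from the data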
697 NFkB conf = lowers PMA/ionomycin-induced NF-kB signal in 697 B cells; inhibition, % at 4 µM; 697 B-cell NF-kB luciferase, 16 h; actives 35% (n = 2,000); AID 449746; shares compounds with 697 NFkB inh; in the data active = inhibition mostly above about 28%, no sharp cut-off; inactive = mostly below about 22%
Mdm2-MdmX conf = confirmation of human Mdm2/MdmX interaction inhibitors. shares compounds with Mdm2 MdmX PPI. Mdm2-MdmX binding, luminescent assay. inhibition, % at 8 µM. actives 55% (n = 10,000); in the data active = inhibition above about 40%
Full FLuc ctr = full-length luciferase inhibition in Mdm2/MdmX counter-screen; shares compounds with Mdm2 MdmX PPI; inhibition, % at 8 µM; SaOS-2 full-length luciferase counterscreen, luminescence; actives 77% (n = 6,200);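 active = mean inhibition at 8 µM reaching about 37%, which flags the compound as non-specific, limit read from the data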;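 note: p53-null SaOS-2 cells with luciferase driven by a doxycycline-inducible promoter; compound on cells about two nights before reading with doxycycline added after day one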
Numbers stand for hits; – = inactive; · = not tested or not shown.

SMILES	Jurkat NFkB inh	697 NFkB inh	Shn3 3UTR inh	Gli-Sufu block	Mdm2 MdmX PPI	Jurkat NFkB conf	Mdm2-MdmX conf	Full FLuc ctr	others
C=C1C(=O)O[C@@H]2[C@H]1[C@@H](OC(=O)/C(C)=C/C)C/C(C)=C\C(=O)/C=C(\C)[C@@H]2O	88	–	–	–	100	–	83	51
CC1CCN(S(=O)(=O)c2ccc3c(c2)C(=NO)c2cc(S(=O)(=O)N4CCC(C)CC4)ccc2-3)CC1	96	97	95	–	100	–	100	–	697 NFkB conf=93
CCCN1C=CC(=C2C(=O)c3ccccc3C2=O)C=C1	69	44	–	79	88	75	94	55	697 NFkB conf=–
C[C@@H]1CN([C@@H](C)CO)C(=O)Cc2cc(NS(=O)(=O)c3ccccc3)ccc2O[C@H]1CN(C)Cc1ccncc1	–	–	–	–	–	·	·	·
OCCN1CCN(Cc2cc(Cl)c3cccnc3c2O)CC1	–	–	–	–	–	·	·	·
COc1ccc(/C=C/C(=O)c2cc(F)ccc2OC(=O)c2ccccc2C)cc1OC	60	–	–	–	61	–	66	117
C=CCCC(=O)N1C[C@H]2CON(C)[C@H]2C[C@H]1c1cccc(N2CCOCC2)c1	·	·	–	·	·	·	·	·
COc1ccccc1N1CCN(C(=O)C2c3ccccc3Oc3ccccc32)CC1	55	–	–	–	64	–	56	89
O=C(CCN1C(=O)c2ccccc2C1=O)Nc1ccc(-c2nc3ccccc3s2)cc1	–	–	–	–	–	–	·	·	697 NFkB conf=–
O=c1/c(=C\c2ccc(O)cc2)sc2nc(-c3ccccc3)c(-c3ccccc3)n12	–	–	–	–	–	·	·	·
CC(=O)Nc1cc2nn(-c3ccccc3)nc2cc1Cl	–	–	–	–	–	–	·	·	697 NFkB conf=–
CCSc1nc2ccccc2n1C(=O)/C=C\c1ccc(OC)c(OC)c1	53	–	–	–	100	–	100	52
Cc1cc(C2=NNC(=NC3CC3)SC2)c(C)n1-c1ccccc1F	78.8	39.2	97.6	92.8	98.6	74.4	98.8	–	697 NFkB conf=48.0
O=C(N/N=C/c1ccsc1)c1cc(-c2ccncc2)nc2ccccc12	55	–	–	–	52	–	–	66
COc1cc(NS(=O)(=O)c2ccc(OC)c(C)c2C)c(OC)cc1Cl	58	–	–	–	51	51	55	63
CC1(C2CC2)NC(=O)N(CC(=O)N2CCN(c3ccccc3)CC2)C1=O (centres undefined)	–	–	–	–	–	·	·	·
CCCCCn1c(=O)[nH]c2cc(C(=O)NC3CCN(Cc4ccccc4)CC3)ccc2c1=O	51	–	–	–	92	–	–	·
Cc1cccc(-c2cc3c(N=O)c4ccccc4c-3n[nH]2)c1	–	–	–	–	–	–	·	·	697 NFkB conf=–
O=C(Nc1ccccc1)C1=C[C@H](C2CCCCC2)C[C@H](OCc2ccc(CO)cc2)O1	–	–	–	–	–	·	·	·
Cc1cccc(N2CCN(S(=O)(=O)c3cc(-c4cc(C)no4)ccc3C)CC2C)c1 (centres undefined)	64	–	–	–	50	–	54	38
CC1=CC(=O)C(C(C)C)=C/C1=N/OS(=O)(=O)c1ccccc1	81	–	–	–	100	–	–	42
CCCC(=O)Nc1nc2ccc(NC(=O)c3ccccc3F)cc2s1	60	–	–	–	55	–	56	74
COc1cccc(OCc2ccc(Cl)cc2)c1C#N	–	–	–	–	–	–	·	·	697 NFkB conf=–
CCOc1cc(S(=O)(=O)N2CC=C(c3ccc(F)cc3)CC2)c(OCC)cc1-n1cnnn1	56	–	–	–	53	–	53	82
Cc1cccc(S(=O)(=O)c2c(N)n(Cc3ccco3)c3nc4ccccc4nc23)c1	–	–	–	–	–	·	·	·
SMILES	Jurkat NFkB inh	697 NFkB inh	Shn3 3UTR inh	Gli-Sufu block	Mdm2 MdmX PPI	Jurkat NFkB conf	Mdm2-MdmX conf	Full FLuc ctr	others
COc1ccc(OCC(O)CN2C(=O)c3ccccc3C2=O)cc1 (centres undefined)	–	–	–	–	–	·	·	·
c1cc2c(cc1C1=NNC(=NC3CC3)SC1)OCCO2	60.5	57.1	–	77.1	92.2	78.3	86.2	55.8	697 NFkB conf=–
COc1ccc(OC)c(-c2nnc3n2N=C(c2ccc(OC)c(OC4CCCC4)c2)CS3)c1	79	–	–	–	84	63	75	66
O=C(Nc1ccc(-c2nc3cc(Cl)ccc3o2)cc1)C1CCCO1 (centres undefined)	–	–	–	–	–	–	·	·	697 NFkB conf=–
COc1cc(N)c(Cl)cc1C(=O)OCC(=O)NCC1CCCCC1	–	–	–	–	–	·	·	·
COc1ccc(CN2CCC(Oc3cc(C(=O)NC4CC4)ccc3OC)CC2)c(O)c1	–	–	–	–	–	·	·	·
O=C(O)c1ccc(N/N=C/c2ccc(-c3ccccc3Cl)o2)cc1	–	–	–	–	–	·	·	·	697 NFkB conf=–
Cc1ccc(-c2cc3c(N=O)c4ccccc4c-3n[nH]2)cc1	67	58	–	59	93	72	89	46	697 NFkB conf=–
O=C(/C=C/Nc1ccccc1)c1ccccc1	–	–	–	–	–	–	·	·	697 NFkB conf=–
N=c1c2c(-c3ccccc3)c(-c3ccccc3)n(Cc3ccco3)c2ncn1CCCO	56	–	–	–	61	–	–	59
Cn1ncc2c(N3CCN(c4ccc(Cl)c(Cl)c4)CC3)ncnc21	58.8	–	–	–	92.3	60.4	74.2	98.9
Cn1cnnc1Sc1cc(N2CCN(S(=O)(=O)c3ccccc3)CC2)ccc1[N+](=O)[O-]	–	–	–	–	–	·	·	·
O=C(Nc1cnc2sccn2c1=O)c1ccc(Cl)cc1Cl	–	–	–	–	–	–	·	·
CCN(CC)c1ccc2nc3ccccc3[n+](CC)c2c1	56	–	–	–	53	56	–	·
COc1cccc(CNC(C)(C)CO)c1OCc1ccc(Cl)cc1	–	–	–	–	–	·	·	·
COc1cc(-c2noc(C)c2C#Cc2ccccn2)cc(OC)c1OC	60	–	–	–	65	–	78	77
O=C(Nc1ccc([N+](=O)[O-])cc1)C(=O)Nc1cccc(C(=O)O)c1	56	46	86	–	64	67	67	–	697 NFkB conf=23
Clc1ccc(Cn2ncc3c(NCc4ccccc4)ncnc32)c(Cl)c1	65	–	·	·	69	–	69	39
Oc1ccccc1-c1cc(-c2ccccc2Cl)[nH]n1	–	–	–	–	–	–	·	·
C(=N\Nc1nc(Nc2ccccc2)nc(N2CCOCC2)n1)/c1c[nH]c2ccccc12	82	60	·	–	52	–	–	·	697 NFkB conf=49
CCN(CC)c1ccc(NC(=O)c2ccc(Br)o2)cc1	–	–	–	–	–	–	·	·
CCC1=Nc2cc(C(=O)NCCN3CCOCC3)ccc2Sc2ccc(C)cc21	–	–	–	–	–	·	·	·
COc1ccc2oc(C(=O)N3CCc4ccccc43)c(C)c2c1	–	–	–	–	–	–	·	·	697 NFkB conf=–
